# Assay results published in ChEMBL document CHEMBL4808148, “HDAC6 screening dataset using tau-based substrate in an enzymatic assay yields selective inhibitors and activators” (2021).
# Several values for one entry are separate records, joined by “and”; a condition that tells them apart may be missing. Equal values may be shown once. The campaign covered roughly 5,600 compounds. About 150 (2.7%) showed an effect of 50% or more. This excerpt belongs to a sample that is enriched for strong results.
# Tests used:
# [1] = biological target: T1, Protein deacetylase HDAC6 (Homo sapiens) (UniProt Q9UBN7); conditions: at 10 µM
# T1 sequence (whole entry): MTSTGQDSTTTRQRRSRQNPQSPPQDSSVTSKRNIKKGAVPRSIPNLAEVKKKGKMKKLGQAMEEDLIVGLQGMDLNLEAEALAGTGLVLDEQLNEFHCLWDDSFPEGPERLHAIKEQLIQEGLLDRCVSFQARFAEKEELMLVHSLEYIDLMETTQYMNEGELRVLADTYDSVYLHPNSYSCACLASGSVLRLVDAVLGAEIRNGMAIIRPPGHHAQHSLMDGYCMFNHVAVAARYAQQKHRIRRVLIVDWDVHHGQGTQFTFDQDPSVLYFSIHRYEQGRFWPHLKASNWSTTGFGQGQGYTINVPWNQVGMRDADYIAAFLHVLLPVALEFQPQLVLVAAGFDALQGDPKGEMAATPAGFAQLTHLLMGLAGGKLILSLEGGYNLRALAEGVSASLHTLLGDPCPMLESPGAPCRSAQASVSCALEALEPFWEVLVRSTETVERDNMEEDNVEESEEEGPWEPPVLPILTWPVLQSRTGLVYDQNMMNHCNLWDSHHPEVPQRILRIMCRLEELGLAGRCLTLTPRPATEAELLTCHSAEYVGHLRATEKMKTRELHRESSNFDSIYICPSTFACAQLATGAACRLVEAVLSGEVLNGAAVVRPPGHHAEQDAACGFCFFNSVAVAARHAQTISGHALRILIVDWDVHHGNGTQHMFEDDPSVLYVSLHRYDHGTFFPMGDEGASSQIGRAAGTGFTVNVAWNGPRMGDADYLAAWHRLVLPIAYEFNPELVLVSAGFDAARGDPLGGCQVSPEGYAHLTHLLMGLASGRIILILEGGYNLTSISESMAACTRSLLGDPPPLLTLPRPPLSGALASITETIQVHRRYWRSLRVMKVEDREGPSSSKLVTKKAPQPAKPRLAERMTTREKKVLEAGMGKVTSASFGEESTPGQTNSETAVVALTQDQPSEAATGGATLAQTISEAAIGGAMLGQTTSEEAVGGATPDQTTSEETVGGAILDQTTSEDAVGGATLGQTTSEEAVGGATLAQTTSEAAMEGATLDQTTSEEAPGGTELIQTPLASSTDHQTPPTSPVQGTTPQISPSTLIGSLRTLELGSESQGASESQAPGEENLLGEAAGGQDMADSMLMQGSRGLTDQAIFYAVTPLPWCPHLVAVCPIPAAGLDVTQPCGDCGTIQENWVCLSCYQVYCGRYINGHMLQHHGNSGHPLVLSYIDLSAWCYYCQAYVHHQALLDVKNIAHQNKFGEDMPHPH
# [2] = biological target: Protein deacetylase HDAC6 (Homo sapiens) (UniProt Q9UBN7); conditions: at 10 µM; remark: listed apart in the source
Compound,inhibition [1],inhibition [2]
O=C(/C=C/c1ccc2ccccc2n1)c1ccncc1,77.3%,
COc1cc(OC)c(/C=C2/C(=O)Nc3ccccc32)c(OC)c1,-2.63%,
C[C@H](Nc1cc(NS(=O)(=O)N2CCC2)nc(SCc2cccc(F)c2F)n1)[C@@H](O)CO,-3.66%,
CC(C)CCC[C@@H](C)[C@H]1CC[C@H]2[C@@H]3CCC4=CC(=NO)CC[C@]4(C)[C@H]3CC[C@]12C,4.46%,
O=C(/C=C/c1ccccc1)NC(NC(=S)Nc1cccc2cccnc12)C(Cl)(Cl)Cl (centres undefined),3.55%,
COC(=O)C1=C(C)N(C)C(C)=C(C(=O)OC)C1c1ccc(C(F)(F)F)cc1,1.92%,
"Miriplatin, CHEMBL4303713",,-1.16%
CC1(C)[C@@H]2C[C@H]1[C@@](C)(O)[C@@H](O)C2,-1.04%,
CC(=O)OC[C@H](N)C(=O)O,3.65%,
O=C(N[C@H]1CCN(C(=O)c2cc(C(F)(F)F)cc(C(F)(F)F)c2)[C@H](Cc2ccc(Cl)cc2)C1)c1ccnc2ccccc12,-1.37%,
CCC(=O)O[C@]1(C(=O)COC(C)=O)CC[C@H]2[C@@H]3C[C@H](C)C4=CC(=O)C=C[C@]4(C)[C@H]3[C@@H](O)C[C@@]21C,1.57%,
CC(=O)OCC1=C(C(=O)O)N2C(=O)[C@@H](NC(=O)CS/C(=N/C(C)C)NC(C)C)[C@H]2SC1,-0.21%,
CN1CCN(Cc2ccc(Nc3ncc(Cl)c(Nc4ccccc4S(=O)(=O)N(C)C)n3)cc2)CC1,-1.57%,
CCOC(=O)Nc1nc2ccccc2[nH]1,20.3%,
C=CC(=O)N1CCC[C@@H](n2c(=O)n(-c3ccc(Oc4ccccc4)cc3)c3c(N)ncnc32)C1,6.07%,
CO/N=C(\C(=O)N[C@@H]1C(=O)N2C(C(=O)O)=C(C)CS[C@H]12)c1csc(N)n1,1.72%,
Nc1ncnc2c1c(-c1cccc(OCc3ccccc3)c1)cn2[C@H]1C[C@H](CN2CCCC2)C1,8.87%,
O=C(Nc1cccc(Cl)c1)c1ccccn1,97.2%,
N#Cc1cc(-c2n[nH]c(-c3ccncc3)n2)ccn1,61.8%,
O=C(Nc1ccc(Br)cc1)c1cc(Br)cc(Br)c1O,47.3%,
CNC(=O)c1cccc2cc(Oc3ccnc4cc(OCC5(N)CC5)c(OC)cc34)ccc12,11.4%,
COCc1nnc(N2CC(Oc3ccc(F)cc3Cl)C2)n1-c1ccc(OC)nc1,-0.3%,
CCC(=O)NO,44.5%,
CCO[C@@H](Cc1ccc(OCCn2c(C)ccc2-c2ccc(SC)cc2)cc1)C(=O)O,46.3%,
O=C(NCc1cccc(O)c1)Nc1nc(-c2ccncc2)cs1,-5.89% and -0.86%,

Compound,inhibition [1],inhibition [2]
O=C(O)c1cc(O)c(O)c(O)c1,-7.85%,
CC(C)(C)c1ccc(O)cc1,-5.54%,
O=C(Nc1ccc(Cl)cc1)Nc1ccc(Cl)c(Cl)c1,-2.56%,
CC(=O)N(O)[C@@H]1c2cc(C#N)ccc2OC(C)(C)[C@H]1O,-2.08%,
CCS(=O)(=O)N(C)[C@H]1c2cc(C#N)ccc2OC(C)(C)[C@@H]1O,-5.99%,
COc1cc(NC(=O)c2ccccn2)ccc1Cl,94.4%,
O=C(O)CC1CC(c2ccccc2)=NO1 (centres undefined),-4.54%,
COc1ccccc1OC(=O)c1ccccc1OC(C)=O,-4.29%,
COc1ccc([C@]2(O)CC[C@H](N3CC[C@@H](NC(=O)CNC(=O)c4cccc(C(F)(F)F)c4)C3)CC2)cn1,0.65%,
c1ccc(CN2CCC3(CCc4ccccc43)CC2)cc1,-2.02%,
CCOCc1cc(OC)c(-c2ccc(C[C@H](NC(=O)c3c(F)cccc3F)C(=O)O)cc2)c(OC)c1,-3.54%,
CO/N=C(/C(=O)N[C@@H]1C(=O)N2C(C(=O)O)=C(Cn3ccc(=N)n3CCO)CS[C@H]12)c1csc(N)n1,-0.61%,
CSc1nc2ccc3nc(NC(=O)C(c4ccccc4)c4ccccc4)sc3c2s1,-1.3%,
CC(C)(S)C(=O)N[C@@H](CS)C(=O)O,6.63%,
CCOc1c(N2CCOCC2)cnn(C)c1=O,2.39%,
COc1cccc(OC)c1-c1ccc(C[C@H](NC(=O)c2c(Cl)cccc2Cl)C(=O)O)cc1,-2.4%,
C[C@H]1NC(=O)NC1=O,0.16%,
c1ccc(-c2cnn3cc(-c4ccc(OCCN5CCOCC5)cc4)cnc23)cc1,78.4%,
CN(C)c1cc(CNCC(C)(C)C)c(O)c2c1C[C@H]1C[C@H]3[C@H](N(C)C)C(O)=C(C(N)=O)C(=O)[C@@]3(O)C(O)=C1C2=O,-4.38%,
"GADOTERIDOL, CHEMBL1200593",,-0.37%
O=C(N[C@H](Cc1ccccc1)C(=O)O)c1sc2cc(F)ccc2c1Cl,-0.15%,
CC(=O)NS(=O)(=O)c1ccc(NC(=O)c2ccccc2C(=O)O)cc1,-6.68%,
CN1CCN(c2ccc3[nH]c(-c4ccc5[nH]c(-c6ccc(O)cc6)nc5c4)nc3c2)CC1,5.09%,
COCCOc1cnc2ccn([C@H](C)c3nnc4c(F)cc(-c5cnn(C)c5)cn34)c(=O)c2c1,-3.49%,
COc1ccc(Nc2ccn(-c3ccccc3)n2)cc1,66.8%,

Compound,inhibition [1],inhibition [2]
N#Cc1cnc2c(Cl)cc(NCc3cn(CCN4CCCCCC4)nn3)cc2c1Nc1ccc(F)c(Cl)c1,-2.34%,
CCC(CC)O[C@@H]1C=C(C(=O)O)C[C@H](N)[C@H]1NC(C)=O,0.57%,
O=C1c2cccc(O)c2C(=O)c2c(O)cc(CO)cc21,5.42%,
CC/C(=C(/CC)c1ccc(OP(=O)(O)O)cc1)c1ccc(OP(=O)(O)O)cc1,-0.19%,
"SEVELAMER HYDROCHLORIDE, CHEMBL1201492",,-4.03%
c1cc(-c2cnn3cc(-c4ccc(N5CCNCC5)cc4)cnc23)c2cccnc2c1,-3.93%,
COCCN1CCN(Cc2ccc(-c3n[nH]c4c3C(=O)c3c(NC(=O)NN5CCOCC5)cccc3-4)cc2)CC1,-4.17%,
CCCCC/C=C\C/C=C\CCCCCCCC(=O)NCCCC(=O)O,3.98%,
C[C@H]1O[C@@H](O[C@H]2CC[C@@]3(C)[C@H](CC[C@@H]4[C@@H]3C[C@@H](O)[C@]3(C)[C@@H](C5=CC(=O)OC5)CC[C@]43O)C2)C[C@H](O)[C@@H]1O[C@H]1C[C@H](O)[C@H](O[C@H]2C[C@H](O)[C@H](O[C@@H]3O[C@H](CO)[C@@H](O)[C@H](O)[C@H]3O)[C@@H](C)O2)[C@@H](C)O1,-2.28%,
CC(=O)Oc1ccccc1C(=O)Nc1ncc([N+](=O)[O-])s1,98.3%,
CC1CCC2C(C)(C)C3CC12CCC3(C)O (centres undefined),3.35%,
CCCCCCCCC(=O)N[C@H](CN1CCCC1)[C@H](O)c1ccc2c(c1)OCCO2,6.86%,
COCCN1CCC(C(=O)NO)(S(=O)(=O)c2ccc(Oc3ccc(OC(F)(F)F)cc3)cc2)CC1,1.97%,
OCCCCO,-0.89%,
C=C1C(=O)O[C@@H]2[C@H]3C(C)=CC[C@@]34O[C@@]4(C)CC[C@@H]12,4.41%,
c1ccc(CCNc2nc(-c3ccccc3)cs2)cc1,83.7%,
O=C(CC1CC(c2ccc(F)cc2F)=NO1)N1CCOCC1 (racemic),64.3%,
COCCN(C(=O)c1cc(OC)c(OC)c(OC)c1)c1nc(-c2ccccc2)cs1,-3.54%,
CS(=O)(=O)c1ccc(-c2cn3ccccc3n2)cc1,78.9%,
C[C@H]1N=C(N(C)C)N=C(N)N1,-1.55%,
N=C(Nc1ccccc1)c1cccs1,14.8%,
CN1[C@H]2C[C@H](OC(=O)[C@H](CO)c3ccccc3)C[C@@H]1[C@@H](O)C2 (racemic),0.83%,
CC(C)(O)CC(=O)O,1.27%,
O=C(c1cc(S(=O)(=O)Nc2ccccc2F)c(F)cc1Cl)N1CCN2CCC[C@@H]2C1,-3.32%,
COc1ccc(-c2cnc3c(-c4cccc5ncccc45)cnn3c2)cc1,-5.32% and -3.01%,

Compound,inhibition [1],inhibition [2]
C=C1/C(=C\C=C2/CCC[C@]3(C)[C@@H]([C@H](C)CCCC(O)(C(F)(F)F)C(F)(F)F)CC[C@@H]23)C[C@@H](O)C[C@@H]1O,4.32%,
CNc1nc(C)nc(N[C@H]2CCC[C@@H](C(=O)NCc3ccc(C#N)cc3C(F)(F)F)C2)n1,-6.75%,
O=C(O)c1ccccc1O,3.65%,
O=C(Nc1cnc(Cl)nc1)c1ccc(F)c(F)c1,-4.2%,
Nc1ncnc2c1c(-c1ccc(Oc3ccccc3)cc1)nn2C1CCCC1,-1.59%,
Cn1c(COc2ccc(CC3SC(=O)NC3=O)cc2)nc2ccccc2c1=O (centres undefined),6.76%,
CCC[S+]([O-])c1ccc2[nH]c(NC(=O)OC)nc2c1 (centres undefined),68.9%,
Cc1cc(O)c2c(c1)C(=O)c1cc(O)cc(O)c1C2=O,90.2%,
Cc1[nH]c(/C=C2\C(=O)Nc3ccc(F)cc32)c(C)c1C(=O)NCCN1CCCC1,2.96%,
O=C(O)c1ccccc1NCCc1ccccc1,7.74%,
Cc1cn2nc([C@@H]3CCCCN3C(=O)c3cc(Cl)ccc3NS(C)(=O)=O)cc2nc1N1CC[C@H](N)C1,-2.52%,
CCc1nc2c(C)nc(C)cc2n1-c1ccc(CCNC(=O)NS(=O)(=O)c2ccc(C)cc2)cc1,-2.18%,
"PHENYLMERCURIC ACETATE, CHEMBL1333953",,62%
CC(NC(=O)[C@@H](N)Cc1ccc(O)cc1)C(=O)NCC(=O)N(C)[C@@H](Cc1ccccc1)C(=O)N[C@H](CO)CC[S+](C)[O-] (stereo in doubt),2.35%,
O=C(O)c1ccccc1C(=O)Nc1ccc(-c2ccccc2)cc1,54.2%,
Oc1ccc(-c2nc3cc(O)cc(Br)c3o2)cc1,54.3%,
CN(C)c1ccc(C(=O)NCCCCCCC(=O)NO)cc1,97.6%,
O=c1c(O)c(-c2ccc(O)c(O)c2)oc2cc(O)cc(O)c12,49.9%,
O=c1cc(-c2ccc(O)c(O)c2)oc2cc(O)cc(O)c12,51.1%,
CN1C(=O)N(c2cc(Cl)cc(Cl)c2)C(=O)[C@@]1(C)Cc1ccc(Br)cc1,-0.75%,
O=C(O)c1cc(/N=N/c2ccc(O)c(C(=O)O)c2)ccc1O,95.1%,
CC(C)OC(=O)Nc1cccc(Cl)c1,-4.5%,
CN(C)c1nc(N)c(C(=O)Nc2cccnc2)nc1Cl,80.9%,
O=C(OCC(COC(=O)c1cccnc1)(COC(=O)c1cccnc1)COC(=O)c1cccnc1)c1cccnc1,-1.03%,
